Only some compounds are listed: those with a hit (about 8.3% of all), similar ones and a draw of the others.
HCV inhibitor: qHTS Assay for Inhibitors of Hepatitis C Virus (HCV); Huh7.5.1 HCVcc-Cre infection, luciferase reporter, 44 h; Potency, µM (titrated, usually from 41.8 µM), for inactives: at the highest dose activity change, negative = inhibition, hits mostly inhibitors; 3.4% of 340,000 active; AID 651820, 2012; also: potency is read from the fitted curve at half-maximal effect
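Infectious HCV cell culture screen: compound-treated cells (1,000/well, pre-plated 4 h) are infected with HCVcc-Cre at roughly 0.5 moi and grown 44 h. Infection is quantified by luciferase signal after 15 min substrate incubation at room temperature.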
HCMV antiviral: qHTS Assay for inhibitors of the human cytomegalovirus (HCMV) | HFF cells, HCMV-luciferase reporter, 72 h; hits give low values | activity change, negative = inhibition, % at 57.5 µM | 4.5% of 410,000 active; in the data active = activity change below about -60%; inconclusive = no clear call, values can overlap the other calls; inactive = above about -39%
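Screen run at 2 compound doses on HFFs infected with reporter HCMV, MOI 1 PFU/cell. Luciferase activity from cell lysates at 72 h post infection gave inhibition relative to buffer-only and Salinomycin wells.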
MARV entry inh: qHTS for inhibitors of binding or entry into cells for Marburg Virus; 1.8% of 300,000 active; AID 540276, 2011; Marburg virus pseudotyped entry inhibition, cell reporter; Potency, µM (titrated, usually from 37.8 µM), for inactives: at the highest dose activity change, negative = inhibition, usual class: inhibitors; calls by dose curve; tested in HEK293 cells; also: potency is read from the fitted curve at half-maximal effect
Giardia FBPA inh: qHTS Assay for Inhibitors of Fructose-1,6-bisphosphate Aldolase from Giardia Lamblia; 0.71% of 290,000 active; AID 2451, 2010; Potency, µM (highest dose often 59.6 µM), for the others: top-dose activity, negative = inhibition, most hits filed as inhibitors; purified Giardia FBPA; A8B2U2; also: potency is read from the fitted curve at half-maximal effect; nearly all actives have a fitted effect of over 55% in size
Target sequence (A8B2U2 whole entry, looked up): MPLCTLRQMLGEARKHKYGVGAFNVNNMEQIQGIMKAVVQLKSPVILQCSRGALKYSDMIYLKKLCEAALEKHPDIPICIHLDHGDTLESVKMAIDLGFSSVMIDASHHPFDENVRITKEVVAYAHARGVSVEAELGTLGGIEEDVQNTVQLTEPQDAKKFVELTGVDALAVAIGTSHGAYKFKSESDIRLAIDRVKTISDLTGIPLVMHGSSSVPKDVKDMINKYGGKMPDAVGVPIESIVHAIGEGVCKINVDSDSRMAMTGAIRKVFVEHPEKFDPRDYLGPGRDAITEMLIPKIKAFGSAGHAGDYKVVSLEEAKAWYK
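40 nM FBPA preincubated 10 min at RT with compound (up to 57.5 uM final), then substrate plus GAPDH/TPI/NAD/arsenate coupling and diaphorase/resazurin added. Fluorescence read after 20 min at RT, 525/598 nm.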
Lassa entry inh: qHTS for Inhibitors of binding or entry into cells for Lassa Virus; Potency, µM (top dose mostly 37.9 µM), inactives show at the highest dose activity change, negative = inhibition, hits mostly inhibitors; Lassa virus pseudotype entry inhibition, cell reporter; 1.2% of 300,000 active; calls by dose curve; tested in HEK293 cells; also: potency is read from the fitted curve at half-maximal effect; nearly all actives have a fitted effect of over 50% in size
FMDV antiviral: High Throughput Screening for Foot and Mouth Disease Virus Antivirals; FMDV antiviral cell-based qHTS; 1.2% of 410,000 active; Potency, µM (series often up to 57.9 µM), without a hit: at the highest dose activity change, negative = inhibition, most hits filed as inhibitors; calls by dose curve; tested in HEK293T cells; also: read-out not given here; potency is read from the fitted curve at half-maximal effect; nearly all actives have a fitted effect of over 45% in size
Active calls of the source: *; ? = inconclusive; . = not tested or not shown; ! = not active in a repeat; [ ] = dose if it differs, or a comment. Unless noted, calls follow the shape of the dose curve; as a rule, active = well fitted curve in the direction sought with a large enough effect; inconclusive = small, poorly fitted or top-dose-only effect, or another doubt; inactive = no such curve, though single readings can be large; an effect the other way counts as inactive or inconclusive. % is scaled to controls: 0 for no effect and ±100 for the full control effect.

SMILES	HCV inhibitor	HCMV antiviral	MARV entry inh	Giardia FBPA inh	Lassa entry inh	FMDV antiviral
CCc1ccc(NC(=O)C(CC)Sc2nc3cc4c(cc3c(=O)n2Cc2ccco2)OCO4)cc1 (stereo not drawn)	?	?	?	0.2%	?	0.0%
COc1ccc(CC(=O)Nc2cccc(-c3ccc4nncn4n3)c2)cc1OC	?	0.0	?	-0.3%	?	17.8µM*
CC1(C)OC(C(O)(c2cc(F)c(F)c(F)c2)c2cc(F)c(F)c(F)c2)C(C(O)(c2cc(F)c(F)c(F)c2)c2cc(F)c(F)c(F)c2)O1 (stereo not drawn)	.	.	.	-0.9%[12.9 µM]	.	.
Cc1cc(C)n2cc(CSc3nnnn3-c3ccc(Cl)cc3)nc2n1	8.1%	-23.6	-2.8%	-1.9%	2.7%	-27.5%
COCCn1c(C)cc(C(=O)CSc2ccc3ccccc3n2)c1C	10µM*	143.2	2.1%	-0.2%	-10.1%	-6.3%
COc1ccc(-c2cc(=O)oc3c4c(ccc23)OCN(Cc2ccccc2)C4)cc1	.	-24.4	?	.	18.4%[46.1 µM]	-21.7%
O=C(NC1(C(F)(F)F)NC(=O)N(CCc2ccccc2)C1=O)c1ccccc1Cl (stereo not drawn)	.	5.2	-12.8%[46.1 µM]	.	6.6%[46.1 µM]	-7.7%
COc1cc(Nc2nc(SCC(=O)c3ccc(Br)cc3)nc3ccccc23)cc(OC)c1	.	-62.3*	.	.	-21.9%[46.1 µM]	?
CCOc1ccc(C(CC(=O)O)NC(=O)c2ccco2)cc1OC (stereo not drawn)	12.5%	-100.5*	13.7%	-0.7%	15.9%	-22.2%
C=CCNc1nc(N2CCCC2)nc2ccccc12	15.8µM*	-36.7	?	13.6%	-5.6%	-16.0%
CCCCc1nc2c(c3c1CC(C)OC3)CN(CCC(C)C)CC2 (stereo not drawn)	.	.	.	-12.1%[12.9 µM]	.	.
CCc1ccccc1NC(=O)C(CC)Sc1nc2cc3c(cc2c(=O)n1Cc1ccco1)OCO3 (stereo not drawn)	?	-94.1*	?	5.9%	?	24.2%
CS(=O)(=O)N1CCC[C@@]2(CCN(C(=O)Nc3ccccc3)C2)C1	.	.	.	2.0%	.	6.1%
O=C1CCC2S/C(=C/Nc3ccc(C(F)(F)F)cc3)C(=O)N12 (stereo not drawn)	18.0%	-77.8*	?	-12.3%	?	8.91µM*
CCOC(=O)c1c(C)n(-c2ccccc2)c2ccc(OC(=O)c3cccc(C)c3)cc12	.	-5.5	.	.	11.7%[46.1 µM]	9.1%
COc1cc(/C=N\n2nnnc2N)ccc1O	.	.	10.1%	.	.	.
O=C(O)C1=CC(=C(c2ccc(O)c(C(=O)O)c2)c2ccc(O)c(C(=O)O)c2)C=CC1=O	7.9%	.	0.445µM*	?	?	2.1%
CCc1nccc2c1[nH]c1ccccc12	11.2µM*	.	.	.	.	-25.9%
CN(c1ccccc1)S(=O)(=O)c1ccc(NC(=O)CC(=O)c2ccccc2)cc1	?	-33.1	-43.5%	.	-18.5%	39.8µM*
COc1ccc(-n2ncc3c(SCC(=O)N4CCN(c5ccccc5OC)CC4)ncnc32)cc1	12.6µM*	-14.2	?	-0.6%	?	-9.9%
CCN1C(=O)N(S(=O)(=O)c2ccc(C)cc2)C(c2ccccc2)C(C(=O)OC)=C1C (stereo not drawn)	.	.	17.0%[14.2 µM]	.	.	.
O=C(CSc1nc2ccccc2[nH]1)Nc1c(F)cccc1F	?	-84.9*	-25.1%[46.1 µM]	-1.0%	?	15.4%
CCN1C(=O)[C@@H]2[C@@H](c3ccc(-c4ccc(Cl)c(Cl)c4)c(OC)c3)N3CCC[C@@]3(C(=O)OC)[C@@H]2C1=O	10µM*	100.2	.	.	.	-28.8%
Cc1cc(C)cc(-n2ncc3c2CCCC3NC(=O)c2cc(C)[nH]n2)c1 (stereo not drawn)	?	-34.5	3.55µM*	.	?	?
C[C@@]1(CO)[C@H](O)CC[C@@]2(C)[C@H]1CC[C@H]1C[C@@H]3C[C@@]12CC[C@]3(O)CO	-20.5%[8.37 µM]	.	0.517µM*	-6.5%	?	-18.9%[97.4 µM]
SMILES	HCV inhibitor	HCMV antiviral	MARV entry inh	Giardia FBPA inh	Lassa entry inh	FMDV antiviral
COc1ccc(-c2nnc3n2N=C(C)CS3)cc1	-0.2%	-28.9	24.1%	4.9%	-12.7%	-2.9%
COc1ccc(OC)c(-c2csc(NC(=O)CSCc3c(C)noc3C)n2)c1	11.2µM*	-39.2	?	.	?	-19.1%
O=C(CN1C(=O)S/C(=C\c2ccc(F)cc2)C1=O)Nc1cccc(S(=O)(=O)NCc2ccco2)c1	-14.8%	-98.5*	6.0%[46.1 µM]	-2.0%	-27.2%	25.7%
COc1ccccc1NC(=O)c1c(C)cc(C)nc1SCC(=O)Nc1ccc(C)c(C)c1	.	?	7.94µM*	.	-21.8%[46.1 µM]	-4.4%
c1ccc2oc(-c3csc(NCC4CCCO4)n3)cc2c1 (stereo not drawn)	25.1µM*	6.9	?	-7.3%	?	-22.6%
COc1ccc(-n2nc(C(=O)NCC(=O)Nc3ccccn3)c3ccccc3c2=O)cc1	?	17.1	?	6.7%	-5.7%	-1.2%
Cc1onc(-c2c(Cl)cccc2Cl)c1C(=O)NC1C(=O)N2C1SC(C)(C)C2C(=O)O (stereo not drawn)	-3.4%	-23.9	-3.2%[46.1 µM]	-4.5%	16.8%[46.1 µM]	-6.5%
CCOc1ccccc1N1CSC2=C(C#N)C(c3c(OC)ccc4ccccc34)CC(=O)N2C1 (stereo not drawn)	7.6%	-23.1	.	6.29µM*	.	-25.5%
CCOc1ccc(CN(C)C(=O)CCc2ccc(S(=O)(=O)N3CCCCCC3)cc2)cc1	3.98µM*	-60.4*	.	.	.	?
CCN1CCCC1CNC(=O)c1cnn(-c2nccc(-c3ccco3)n2)c1C1CC1 (stereo not drawn)	.	.	.	.	.	-5.8%
CC1=CC[C@@H](COc2ccccc2)O[C@@]2(C1)C(=O)N(Cc1ccccc1C(F)(F)F)c1cccc(Br)c12	.	.	-6.8%[14.2 µM]	.	.	.
Cc1ccc2oc(C(Cl)(Cl)Cl)cc(=O)c2c1	?	-89.3*	11.6µM*	7.6%	-26.6%	.
Cc1ccc(C)c(CN2C[C@H](Sc3nc4ccccc4[nH]3)C[C@H]2C(=O)N2CCCN(C)CC2)c1	.	.	.	.	.	10.0%
CC(C)C1C(=O)N2CCC[C@H]2[C@]2(O)O[C@](NC(=O)[C@@H]3C=C4c5cccc6[nH]cc(c56)C[C@H]4N(C)C3)(C(C)C)C(=O)N12 (stereo partly drawn)	.	.	.	.	.	-0.3%
COc1ccc(CNC(=O)Nc2cn(CC(C)C)c(=O)c3ccccc23)cc1	.	13.7	.	.	?	8.8%
C=C(C)CCCN1C=C(C(C)=O)C(c2ccccc2)NC1=O (stereo not drawn)	.	.	2.3%[14.2 µM]	.	.	.
Cc1cc(C(=O)Cn2nc(C(=O)O)c3ccccc3c2=O)c(C)n1-c1ccc(OC(F)F)cc1	?	-65.9*	.	-2.0%	.	-20.1%
O=C(Nc1ccc(N2CCN(C(=O)c3ccccc3)CC2)cc1)c1cccs1	2.4%	73.7	-2.0%[46.1 µM]	15.5%	?	-4.3%
Cn1c(C(=O)NCc2ccccc2F)cc2oc3ccccc3c21	.	-63.1*	?	.	.	24.8%
COc1ccc(CC(=O)Nc2cccc(-c3ccc4nnc(C)n4n3)c2)cc1OC	?	92.1	?	-3.9%	?	20µM*
CCN(CC)CCN(Cc1cc2cc(C)ccc2[nH]c1=O)C(=S)Nc1ccccc1	?	-68.6*	?	4.6%	-8.8%[46.1 µM]	-13.7%
Cc1sc(NC(=O)c2ccco2)nc1-c1ccc2c(c1)CC(C)N2C(=O)C1CC1 (stereo not drawn)	5.01µM*	-96.9*	10.3µM*	-12.9%	9.2µM*	14.1µM*

Screening results deposited in PubChem by National Center for Advancing Translational Sciences (NCATS).
